# Shown are actives, neighbours in structure and some others; about 12% of the full set was active somewhere.
# G9a block – qHTS Assay for Inhibitors of Histone Lysine Methyltransferase G9a; 350,000 tested, 8.8% active; Potency, µM (doses to about 102 µM), actives largely listed as inhibitors; AID 504332, 2011; Histone-lysine N-methyltransferase EHMT2 (Homo sapiens), Q96KQ7; G9a H3K9 monomethylation, AlphaScreen, 2 h; further: nearly all actives have a fitted effect of over 75% in size
# Target sequence (Q96KQ7 913-1193 limits assumed): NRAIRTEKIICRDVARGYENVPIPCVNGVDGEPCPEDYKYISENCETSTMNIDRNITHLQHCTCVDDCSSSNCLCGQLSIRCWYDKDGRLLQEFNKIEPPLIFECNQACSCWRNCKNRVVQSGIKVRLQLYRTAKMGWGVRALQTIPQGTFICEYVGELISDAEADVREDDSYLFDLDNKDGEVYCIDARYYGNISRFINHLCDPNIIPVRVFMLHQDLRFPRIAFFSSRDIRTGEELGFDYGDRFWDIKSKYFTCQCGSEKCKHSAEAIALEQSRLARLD
#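 Readings reflect AlphaScreen signal from monomethyl-H3K9 antibody detection. HMT at 20 nM; substrate b-H3K9 500 nM; cofactor SAM 20 uM; 2 h RT reaction; compounds tested as titrations in qHTS with 15 min preincubation.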
# HP1b binding inh – HTS for Inhibitors of HP1-beta Chromodomain Interactions with Methylated Histone Tails; Chromobox protein homolog 1 (Homo sapiens), P83916; AlphaScreen HP1-beta / biotin-H3K9me3 peptide binding; Potency, µM (series often up to 114 µM), usual class: inhibitors; 390,000 tested, 0.56% active; further: nearly all actives have a fitted effect of over 70% in size
# Target sequence (P83916 whole entry, looked up): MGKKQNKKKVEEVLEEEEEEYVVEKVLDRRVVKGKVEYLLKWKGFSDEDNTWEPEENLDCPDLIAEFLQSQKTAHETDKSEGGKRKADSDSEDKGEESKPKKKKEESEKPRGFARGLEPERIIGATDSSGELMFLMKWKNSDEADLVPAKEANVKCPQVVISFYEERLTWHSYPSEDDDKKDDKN
#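 AlphaScreen: HP1-beta (50 nM) preformed 30 min with biotin-H3(1-18)K9me3 peptide (50 nM) in PBS pH 7.4, 0.01% Tween-20. Compound added for 30 min at RT, then streptavidin donor/nickel chelate acceptor beads (10 ug/mL) for 30 min.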
# Sfp inh – qHTS Assay for Inhibitors of Bacillus subtilis Sfp phosphopantetheinyl transferase (PPTase). Biochemical Sfp PPTase activity, qHTS. Potency, µM, usual class: inhibitors. 310,000 tested, 3.5% active;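 further: the enzyme is Sfp with the accession as filed and its product quenches rhodamine fluorescence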
#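 With Hepes-Na pH 7.6 buffer containing 10 mM MgCl2, Sfp (15 nM) modified BHQ-2-YbbR (12.5 uM) using rhodamine-CoA (5 uM). Two reads 30 minutes apart at 525/598 nm yielded each well's rate.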
# JMJD2A Tudor inh – qHTS Assay for Inhibitors of JMJD2A-Tudor Domain. Lysine-specific demethylase 4A (Homo sapiens), O75164. 390,000 tested, 4.4% active. AlphaScreen JMJD2A-Tudor / H3K4me3 peptide binding. Potency, µM (doses to about 114 µM), most hits filed as inhibitors; further: nearly all actives have a fitted effect of over 50% in size
# TDP1 inh – qHTS Assay for Inhibitors of Tyrosyl-DNA Phosphodiesterase (TDP1). 350,000 tested, 0.28% active. Potency, µM (doses to about 130 µM), hits mostly inhibitors. recombinant TDP1, AlphaScreen DNA substrate cleavage; further: nearly all actives have a fitted effect of over 40% in size
#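 E. coli-derived human Tdp1, 1 nM final. Cpd preinc 15 min RT; substrate 15 nM final, 5 min RT; AS bead mix 10 ug/ml final, 10 min RT. Signal loss = tyrosine-FITC cleavage. No-enzyme wells = max signal.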
# BAZ2B block – qHTS Assay for Inhibitors of BAZ2B; AlphaScreen BAZ2B-H3K14Ac peptide displacement; Potency, µM (highest dose often 114 µM), usual class: inhibitors; 360,000 tested, 4.4% active; further: nearly all actives have a fitted effect of over 60% in size
#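 Inhibition is scored as reduced AlphaScreen emission. The BAZ2B/b-H3(5-23)K14Ac complex (50 nM each) in PBS pH 7.4, 0.01% Tween-20 meets compound (up to 110 uM) for 30 min at RT before bead addition.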
# Hits are given with their value; - = inactive; ? = inconclusive; . = not tested or not shown; ! = not active in a repeat; [ ] = dose if it differs, or a comment. The call rests on the fitted dose curve; in most records, active means well fitted curve in the direction sought with a large enough effect; inconclusive means small, poorly fitted or top-dose-only effect, or another doubt; inactive means no such curve, though single readings can be large; an effect the other way counts as inactive or inconclusive.
SMILES,G9a block,HP1b binding inh,Sfp inh,JMJD2A Tudor inh,TDP1 inh,BAZ2B block
CCCCc1nc(N2CCOCC2)c(C#N)c2c1COC(C)(C)C2,-[12.7 µM],-,-,-,-,-
CCOC(=O)N1CCC(N2C(=O)c3ccccc3C2Nc2ccc(S(=O)(=O)N3CCOCC3)cc2)CC1 (stereo unspecified),44.7µM,-,-,-,-,-
CC(C(=O)Nc1cccc([N+](=O)[O-])c1)[n+]1ccccc1 (stereo unspecified),.,-,20µM,-,-,?
Cc1c(NS(=O)(=O)c2ccc3c(c2)NC(=O)CC(=O)N3)cccc1[N+](=O)[O-],-,-,-,-,-,-
Cc1[nH]n(-c2ccccc2)c(=O)c1-c1ccccc1,-,-,-,-,-,.
C#CCOCCOCCOCCNc1nc(N2CCN(C(=O)[C@H]([C@@H](C)CC)n3cc([C@@H](N)CO)nn3)CC2)nc(N2CCN(C(=O)[C@H](Cc3ccc(O)cc3)n3cc([C@@H](N)CC(C)C)nn3)CC2)n1,?,-,-,56µM,-,32µM
Cc1ccc(Cn2cc(/C=C(/C#N)C(=O)Nc3cccc(Cl)c3)c3ccccc32)cc1,-,-,.,-,-[12.3 µM],-
O=C1NC(=S)SC1=Cc1cccs1,.,?,.,-,.,.
Cc1ccc(C)c(S(=O)(=O)Nc2ccc(O)c(Sc3ncn[nH]3)c2)c1,45µM,-,?,-[11.4 µM],.,-
CCOc1ccc(NC(=O)CSc2oc(-c3cccs3)nc2S(=O)(=O)c2ccc(C)cc2)cc1,-,-,.,-,-,-
Cc1ccc2[nH]c(=O)c3cc(C(=O)N4CCN(c5ccccc5)CC4)sc3c2c1,-,-,.,-,-,-
COc1ccc(Cc2nnc(NN)[nH]c2=O)cc1OC,-,-,45µM,2.5µM,.,4µM
O=c1[nH]c(N/N=C/c2ccccc2)nc2ccccc12,-,-,-,-,-,-
CC(C)C(=O)Nc1ccc(C(=O)Nc2nnc(C(C)C)s2)cc1,-,-,-,-,-,-
N#C/C(=C\c1cccnc1)C(=O)Nc1cccc2ccccc12,50µM,-,?,-,-,-
CCN1CCN(Cc2c(OC)ccc3ccccc23)CC1,-[12.7 µM],-,-,-,-,-
COc1c(C2=CC(=O)N(C)C2=O)c2c(n1C)C(=O)c1ccccc1C2=O,.,.,25µM,.,-,.
CC(=O)NN1C(=O)/C(=C/c2ccc(Br)o2)SC1=S,50.1µM,50.1µM,56.2µM,-[11.4 µM],?,-
COc1ccc(OCCN(C)Cc2ccccc2)cc1,?,-,-,-,-,-
Cc1cc(CNC(=O)CC2C(=O)NCCN2Cc2ccccc2C(F)(F)F)nn1C (stereo unspecified),?,-,-,-,-,-
COc1ccc(/C=C2\SC(=S)N(CCCC(=O)N3CCN(C)CC3)C2=O)cc1OC,.,-,.,-,.,.
Cc1cccc(-n2nc(C)c3c2NC2=C(C(=O)CCC2)C3c2ccccn2)c1 (stereo unspecified),35µM,-,-,?,-,-
CCCCn1c(SCc2ccc(C(=O)OC)o2)nc2cc(S(N)(=O)=O)ccc21,-,-,56µM,-,-,-
CC(C)Nc1ccc(Nc2ccnc3cc4ccccc4cc23)cc1,8.91µM,25.1µM,-,11.2µM,-,15.8µM
COc1ccc(OC)c(NC(=O)c2c(C)oc3ncnc(N4CCOCC4)c23)c1,-,-,.,-,-,-
SMILES,G9a block,HP1b binding inh,Sfp inh,JMJD2A Tudor inh,TDP1 inh,BAZ2B block
Cc1cccc(NCc2ccc(O)c3ncccc23)c1C,0.4µM,-,-,?,-,56µM
Cc1ccc(S(=O)(=O)N2CCOCC2)cc1NC(=O)c1cc(-c2ccccn2)nc2ccccc12,.,-,-,-[11.4 µM],-,-
COc1ccccc1NS(=O)(=O)c1ccc2oc(SC)nc2c1,-,-,-,-,.,-
CCOC(=O)c1c(-c2ccccc2)oc2cc(CN(C)C)c(O)c(CN(C)C)c12,.,-,.,50.1µM,.,.
COc1ccc(C(=O)c2coc3c2C(=O)C(=O)c2ccccc2-3)cc1,.,?,32µM,?,-,25µM
CCn1c2ccccc2c2cc(NC(=O)CSc3nccc(=O)[nH]3)ccc21,35µM,-,-,-,-,-
CCC(C)c1ccccc1OCCCN(C)Cc1ccccc1 (stereo unspecified),11µM,-,-,7.1µM,.,?
Cc1cccc(NC(=O)c2oc3ccccc3c2NC(=O)c2cc(=O)c3ccccc3o2)c1,-,-,.,-,-,-
Cc1c(Cc2ccc3c(c2)OCO3)sc(NC(=O)c2ccc3ccccc3c2)c1C(N)=O,6.3µM,-,13µM,-,-,-
CCc1ccc(OCC(=O)NC(=S)Nc2cccc(CO)c2)c(Br)c1,-[12.7 µM],-,25µM,-,-,-
CC(C)(C)c1ccc(OCCC(=O)OCC(=O)Nc2cccnc2Cl)cc1,-[0.501 µM],-,.,-,.,-
O=[N+]([O-])c1ccc(C(O)C23CN4CN(CN(C4)C2)C3)cc1 (stereo unspecified),-,-,-,-,-,-
O=C(O)c1ccccc1NC(=O)C1CCCO1 (stereo unspecified),-,-,-,-,-,-
Cc1cc(NC(=O)CSc2nc3c(C)c(C)ccc3cc2C)no1,-,-,-,-,-,-
Cc1cc(OCCCCn2ccnc2)cc(C)c1Cl,8.9µM,-,-,?,-,?
O=C(C1CCN(S(=O)(=O)c2ccccc2)CC1)N1CCC1,-,-,.,-,-,-
CC(C(=O)Nc1ccc(Br)cc1)N(C)CC(=O)NCc1ccco1 (stereo unspecified),8.9µM,-,.,-,-,-
COC(=O)c1ccccc1NC(=S)NC(NC(=O)c1ccco1)C(Cl)(Cl)Cl (stereo unspecified),2.2µM,-,-,-,-,-
CCOC(=O)c1ccc(N2C(=O)c3[nH]nc(-c4ccc(C)cc4)c3C2c2cccc(F)c2)cc1 (stereo unspecified),-,-,.,-,-,.
CC(=O)NC(C)C(=O)OCC(=O)Nc1ccc(Br)cc1 (stereo unspecified),-,-,-,-,-,-
O=C1CCCC/C1=C/Nc1cccc(C(F)(F)F)c1,?,-,-,-,-,-
CN(C)c1ccc(O)c2c1C[C@@H]1C[C@H]3C(N(C)C)C(=O)C(C(N)=O)=C(O)[C@@]3(O)C(=O)C1=C2O (stereo partly specified),-[2.33 µM],.,-,.,.,.
Cc1ccc2c(Cl)cc(Cl)c(OCC(=O)Nc3cc(S(=O)(=O)N(C)C)ccc3C)c2n1,71µM,-,?,-,-,-
COc1ccc(CCC(C)NCC(C)c2ccccc2)cc1 (stereo unspecified),.,-,-,-,-,-
O=Cc1s/c(=N\S(=O)(=O)c2ccccc2)n(CCCCl)c1Cl,45µM,-,-,-,-,-
O=S(=O)(Nc1ccncc1Cl)c1ccc2ccccc2c1,45µM,-,-,-,-,-
Cc1ccccc1NC(=O)CN1C(=O)c2cccnc2Oc2ccc(Cl)cc21,-,-,-,-,-,?
Cc1nnnn1/C(=C\c1ccccc1)C(=O)OCC(=O)NC1CCCCC1,50.1µM,-,.,-,-[0.505 µM],-
CCN1/C(=C\C=C2\C(=O)N(c3ccccc3)C(=S)N2C)Sc2ccccc21,?,-,?,-,-,.
